The results in this text go back to PubChem BioAssay (NCI).

This is part of a sample that, as a whole, favours compounds with a hit. Of some 83,000 tested, about 20% had one in any assay.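 The test compound was applied at a single concentration to cells in 96-well plates for 48 hours, and percent growth was recorded.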 Active and inactive are the calls of the source.

For the assay, the system named is MCF7 breast. The assay can be described thus: NCI-60 one-dose screen, 48 h (100 = growth as untreated, 0 = no growth, -100 = all killed). As to conditions: 10 µM unless noted. The protocol: Growth inhibition of the MCF7 human tumor cell line is measured as a screen for anti-cancer activity. Cells are grown in 96 well plates and exposed to the test compound for 48 hours. Compounds are tested at a single concentration, which is 10^-5 M for most compounds. The reported endpoint is percent growth (GI% or GIPRCNT), where numbers from 0 - 100% represent growth inhibition, and numbers from -100% - 0 represent cell death. For example, a value of 40 represents 60% growth inhibition. A value of 0 means no net growth occurred over the course of the experiment. A value of -40 indicates 40% of cells at the beginning of the experiment died by the end of the experiment. A value of -100 means all cells are dead at the end of the experiment.
NCI-60 Human Tumor Cell Lines Screen was performed using the standard one-dose NCI protocol, which is described in more detail at https://dtp.cancer.gov/discovery_development/nci-60/default.htm.
Compounds with GIPRCNT values below 10 were considered active. Activity score was based on GIPRCNT using the following formula: […]
Score is 0 for GIPRCNT values of 100 or above, 50 for GIPRCNT values of 0, and 100 for GIPRCNT values of -100.
Consider `COc1ccc(-c2cc(-c3cc(OC)c(OC)c(OC)c3)c(C#N)c(=O)n2CCCCCC(=O)NO)cc1`, for which the growth is 89% (inactive).
Take `C[C@@H]1O[C@@H](O[C@@H]2C[C@H](c3ccc4c(c3O)C(=O)C3=C(C4=O)[C@@]4(O)C(=O)C[C@](C)(O)C[C@@]4(O)C=C3)O[C@H](C)[C@H]2O)C[C@H](O)[C@@H]1O`: the growth was 91.8% (inactive).
To `CCCCCSB(SCCCCC)c1ccccc1` belongs 104% (inactive); to `CCOC(=O)C1=C(C)N=C2SC=C(c3ccccc3)N2[C@H]1c1cn[nH]c1-c1ccc(Cl)cc1`, 21.7% (inactive).
Turning to `Cc1nc2sc(C(=O)Nc3ccccc3)c(N)c2cc1C(=O)/C=C/c1ccccc1`, the growth was 3.7% (active).
To `CCCCCCCCNc1cc2c3c(c1)CCCN3CCC2` belongs 24.3% (inactive).
Turning to `Cn1cc(-c2nonc2-c2c[nH]c3ccc(F)cc23)c2cc(Br)ccc21`, the growth was 32.2% (inactive).
Then `CC(C)(C)C(=O)/C=C/c1ccc([N+](=O)[O-])cc1`, with 8.67% (active); and `C(/C=C/c1ccccc1)=Nc1ccc(CCc2ccc(N=C/C=C/c3ccccc3)cc2)cc1`, with 69.2% (inactive); and `C=C1C(=O)O[C@H]2[C@H]1CC/C(COC(=O)NCc1ccc(Cn3c(=O)sn(-c4ccc(OC)cc4)c3=O)cc1)=C\CC[C@@]1(C)O[C@@H]21`, with 20.3% (inactive).
Then `Cn1ccnc1C(=O)/C=C/c1ccc(C(=O)Nc2ccc(F)cc2)cc1`, with 19% (inactive); and `COc1ncc2cc1NS(=O)(=O)c1cccc(c1)C(=O)NCC1=CC=C(S1)c1ncnc3c1SC2=C3C`, with -12.5% (active); and `O=C(c1ccc(Cl)cc1Cl)N1c2ccccc2Sc2ccccc21`, with 52.4% (inactive).
To `Cc1ccc(/C=C2\CN(C(=O)C(Cl)Cl)C/C(=C\c3ccc(C)cc3)C2=O)cc1` belongs -32.1% (active).
Take `COc1ccc2cc(-c3ccc(-c4ccc(C(=N)N)s4)s3)ccc2c1`: the growth is -60.9% (active).
To `C=CCN=C(N)SCCCCCCSC(N)=NCC=C` belongs 90.9% (inactive); to `c1ccc(CCc2ccccc2-c2cc(-c3ccccc3)on2)cc1`, 74.7% (inactive); to `O=C1Nc2ccc(F)cc2/C1=N/c1nnc(Sc2ccccc2)s1`, 22.2% (inactive).
As for `CN(C)c1ccc(/C=C/C(=O)c2ccccc2)cc1`, the growth was 44.7% (inactive).
As for `O=C1c2cccnc2C(=O)c2c1c(C(=O)OCCCN1CCCCC1)c1ccccn21`, the growth is -42% (active).
To `CCOC(=O)c1c(-c2ccc(Cl)cc2)c(C#N)c2c(C#N)c(N)nn2c1N` belongs 37.6% (inactive); to `C=C(C)[C@@H]1CC[C@]2(CO)CC[C@]3(C)[C@H](CC[C@@H]4[C@@]5(C)CCC(NCCc6ccc(O)cc6)C(C)(C)[C@@H]5CC[C@]43C)[C@@H]12` (stereo not given in full), -77.9% (active).
To `O=C(NCc1ccc2c(c1)OCO2)NCC1CCCC(CNC(=O)NCc2ccc3c(c2)OCO3)C1` (stereo not given) belongs 101% (inactive); to `CCOC(=O)c1c(-c2ccccc2)n2c(=O)cc(C)c3c(O)c(O)cc1c32`, 29.9% (inactive); to `Cc1ccc(C)n1/C=C/n1c(C)ccc1C`, 106% (inactive).
To `COc1ccc(/C=C/C(=O)c2ccc(NC(=O)CSc3nnc(-c4cc(-c5ccccc5)nc5ccccc45)n3-c3ccccc3)cc2)cc1` belongs 93.7% (inactive); to `Cc1cc(C)c(-c2c(O)c(Br)c(-c3c(C)cc(C)c(Br)c3C)c(O)c2Br)c(C)c1Br`, 6.48% (active); to `Cc1nn(-c2ccccc2)c(/N=C/N(C)C)c1/C=C/C(=O)c1ccc(Cl)cc1`, 85.9% (inactive).
`Clc1ccc(-c2nc(-c3c[nH]c4ncccc34)cs2)cc1`: the growth was 66.7% [100 µM] (inactive).
Then `CCOC(=O)n1cc(-c2nonc2-c2cn(C)c3ccccc23)c2ccccc21`, with 21.6% (inactive); and `CCCCn1sc(=O)n(Cc2ccc(CNC(=O)OCc3ccc4c(Br)cc(Br)c(O)c4n3)cc2)c1=O`, with 12% (inactive).
Then `CN1C(=O)/C(=C/c2ccc(C(=O)Nc3ncc(Cc4ccc(F)cc4)s3)cc2)SC1=S`, with 46.8% (inactive).
For the compound `COc1ccc(-c2cc(C(=O)N3N=C(c4ccc(N)cc4)CC3c3ccccc3)c3ccccc3n2)cc1` (stereo not given), the growth is 24.1% (inactive).
Then `O=C1/C(=C/c2ccc(C(F)(F)F)cc2)COc2ccc(O)c(O)c21`, with 4.91% (active); and `NS(=O)(=O)c1ccc(N/C=C/C(=O)c2cc3ccccc3oc2=O)cc1`, with 68.8% (inactive).
Then `COc1cc(N2C(=O)[C@H](c3ccccc3)C2c2ccc(SC)cc2)cc(OC)c1OC` (stereo not given in full), with 6.93% (active).
Then `COC(=O)c1c2c(n3ccc(C)cc13)C(=O)c1ccccc1C2=O`, with 55.9% (inactive); and `COc1cc(C#Cc2ccc(=O)oc2C#Cc2ccccc2)cc(OC)c1OC`, with 44.6% (inactive); and `N#Cc1nc(-c2ccc(F)cc2)oc1S(=O)(=O)N1CCN(c2ccc(F)cc2)CC1`, with 40.9% (inactive).
`CC1(C)CC[C@]2(C(=O)O)CC[C@]3(C)C(=CC[C@@H]4[C@@]5(C)C[C@@H](Cc6cn([C@@H]7O[C@H](CO)[C@@H](O)[C@H](O)[C@H]7O)nn6)[C@H](O)C(C)(C)[C@@H]5CC[C@]43C)[C@@H]2C1`: the growth is 91.4% (inactive).
